# Hits are enriched below; roughly 8% of the tested compounds scored in any of these assays.
# FMDV antiviral: blocks foot and mouth disease virus; FMDV antiviral cell-based qHTS; Potency, µM (series often up to 57.9 µM), most hits filed as inhibitors; actives 1.2% (n = 410,000); AID 1159524; calls by dose curve; tested in HEK293T cells; also: read-out not given here; nearly all actives have a fitted effect of over 45% in size
# SARS PLpro yeast: SARS-CoV PLP inhibition in yeast. Potency, µM (series often up to 32.9 µM), hits mostly activators. S. cerevisiae expressing SARS-CoV PLpro, growth rescue. actives 0.19% (n = 330,000). AID 485353; calls by dose curve; also: nearly all actives have a fitted effect of over 55% in size
# HCV inh: inhibitors of hepatitis C virus infection; Potency, µM (series often up to 41.8 µM), actives largely listed as inhibitors; actives 3.4% (n = 340,000); Huh7.5.1 HCVcc-Cre infection, luciferase reporter, 44 h; AID 651820; active = well fitted inhibition curve with a large enough effect; inconclusive = small, poorly fitted or top-dose-only effect, or another doubt; inactive = no such curve, though single readings can be large or run the other way
#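 After 44 h co-culture of compound, cells and HCVcc-Cre (~0.5 moi), substrate is added for 15 min at room temperature and luciferase measured over 15 sec. Cells were seeded at 1,000/well and pre-cultured 4 h.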
# Lassa entry inh: Lassa virus entry inhibition; Lassa virus pseudotype entry inhibition, cell reporter; Potency, µM (highest dose often 37.9 µM), usual class: inhibitors; actives 1.2% (n = 300,000); AID 540256; calls by dose curve; tested in HEK293 cells; also: nearly all actives have a fitted effect of over 50% in size
# HCMV inh: human cytomegalovirus inhibition | HFF cells, HCMV-luciferase reporter, 72 h; hits give low values | activity change, negative = inhibition, % at 57.5 µM | actives 4.5% (n = 410,000) | AID 1259415; in the data active = activity change below about -60%; inconclusive = no clear call, values can overlap the other calls; inactive = above about -39%
#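 After 16 h attachment at 37C, HFF cells received test compound and HCMV-luciferase (1 PFU/cell); reporter luminescence read 72 h later, data normalized against buffer-only and known inhibitor Salinomycin.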
# MARV entry inh: blocks Marburg virus binding to or entry into cells; Marburg virus pseudotyped entry inhibition, cell reporter; Potency, µM (highest dose often 37.8 µM), actives largely listed as inhibitors; actives 1.8% (n = 300,000); calls by dose curve; tested in HEK293 cells
# Hits are given with their value; . = inactive; ? = inconclusive; / = not tested or not shown; ! = repeats disagree.
SMILES,FMDV antiviral,SARS PLpro yeast,HCV inh,Lassa entry inh,HCMV inh,MARV entry inh
Cc1ccc(SCC(=O)Nc2cccc(S(=O)(=O)N3CCOCC3)c2)cc1C,.,.,?,/,.,/
Cc1cc2cc(CN(CC3CCCO3)C(=S)Nc3ccccc3)c(=O)[nH]c2cc1C (stereo not given),.,.,?,7.1µM,-82,?
CCOC(=O)CNS(=O)(=O)c1cc(-c2nnc(Nc3cccc(O)c3)c3ccccc23)ccc1C,.,/,/,.,.,/
COC(=O)c1cccnc1-n1c(=O)c2cccnc2n(Cc2ccc(Cl)cc2)c1=O,.,.,.,.,.,.
CCSc1nnc(NC(=O)NC(CC)(C(F)(F)F)C(F)(F)F)s1,?,.,?,?,-79.0,?
CCOC(=O)C1(C)CCCN(C(=O)c2cccc(C#N)c2)C1 (stereo not given),.,/,/,/,.,/
COc1cccc(Cn2c(OC[C@H]3CCCO3)nc3c2c(=O)n(C)c(=O)n3C)c1,/,/,/,/,/,.
CC1/C(=N/O)CC(c2ccccc2)NC1c1ccccc1 (stereo not given),.,.,.,.,.,.
Cc1c2c(=O)n(-c3nc4ccccc4s3)nc-2cc(O)n1Cc1ccccc1,7.1µM,.,.,/,/,/
COc1ccc2[nH]c3c(c2c1)CCN1C(=O)C(CC(=O)NC/C=C(\C)CCC=C(C)C)C[C@H](C(=O)N2CCOCC2)[C@@]31CCC1CCCC1 (stereo not given in full),.,.,2.51µM,/,.,.
CC[C@@]1(O)C(=O)OCc2c1cc1n(c2=O)Cc2cc3ccccc3nc2-1,.,.,/,?,/,0.0251µM
COc1ccc(NC(=O)C2CCCN(S(=O)(=O)c3ccc(-n4cnnn4)cc3)C2)cc1 (stereo not given),.,.,.,.,.,.
CCC1(c2ccccc2)NC(=O)N(CC(=O)Nc2cc(S(=O)(=O)N3CCCCCC3)ccc2OC)C1=O (stereo not given),.,.,14.1µM,?,.,?
COc1ccc2c(c1)c(C(=O)O)c(C)n2-c1ccccc1,.,.,?,.,.,.
COc1cc(OC)cc(C(=O)Nc2ccc(S(=O)(=O)N3CCCCC3c3cccnc3)cc2)c1 (stereo not given),?,/,/,?,-68.2,/
COc1ccc(-c2cccc([C@H]3[C@@H]4C=CC[C@@H](C)[C@@H]4C(=O)N3Cc3ccccc3)c2)cc1,?,.,?,/,.,/
Cc1cccc(-c2nnc(SCc3nc4ccccc4[nH]3)n2Cc2ccco2)c1,.,.,?,?,-60.6,?
CCN(CC)S(=O)(=O)c1cc(NC(=O)CNc2cccc(S(=O)(=O)N3CCOCC3)c2)ccc1C,.,.,5.62µM,?,-85.1,?
Cc1cccc(N2CCN(C(=O)CS(=O)(=O)Cc3nc(-c4ccccc4F)oc3C)CC2C)c1 (stereo not given),35µM,.,13µM,/,.,.
O=C(Nc1ccccc1)c1ccc(Nc2c([N+](=O)[O-])cc([N+](=O)[O-])c3ccccc23)cc1,?,.,?,.,-74,?
Cn1c(=O)c2c(nc(CN3CCN(c4ccccc4F)CC3)n2Cc2ccccc2F)n(C)c1=O,.,/,/,.,.,.
COc1ccc(-c2cc(CCCC(=O)N3CCN(c4ccc(OC)cc4)CC3)no2)cc1,?,.,11.2µM,/,.,.
Cc1cccc(NC(=O)CN(C)S(=O)(=O)c2ccc3c(c2)c(=O)n(C)c(=O)n3C)c1C,.,/,/,.,.,.
CC(=O)Nc1ccc(S(=O)(=O)N2CCC(Oc3ccc(-n4cnnn4)cc3)CC2)cc1,?,.,.,?,-89!,?
O=C(CSc1oc(-c2ccccc2)nc1S(=O)(=O)c1ccc(Cl)cc1)c1ccccc1,.,/,/,?,.,.
SMILES,FMDV antiviral,SARS PLpro yeast,HCV inh,Lassa entry inh,HCMV inh,MARV entry inh
Cn1c(=O)n(C)c2cc([N+](=O)[O-])c(N3CCN(S(=O)(=O)c4ccc(C(C)(C)C)cc4)CC3)cc21,/,.,14.1µM,?,-94.4,?
CC(=O)OCC(=O)Nc1c(C)cc(C)cc1C,.,.,.,.,.,.
COc1ccc(C(CNC(=O)c2cccc(S(=O)(=O)Nc3ccc(F)cc3)c2)N2CCOCC2)cc1 (stereo not given),.,/,.,/,.,/
COC(=O)c1ccc(C(=O)OC)c(-n2c(=O)c3ccccc3c3ccccc3c2=O)c1,?,.,.,?,.,?
O=c1[nH]c(=O)n(Cc2ccccc2Cl)c(O)c1/C=C1/C=CC=N1,.,.,.,?,-89,?
COc1ccc(OCC(=O)N2CCN(c3nnc(-c4ccc(C)cc4)c4ccccc34)CC2)cc1,28µM,.,8.9µM,?,.,?
Cc1ccccc1OCC(=O)N1N=C(C(F)(F)F)CC1(O)C(C)(C)C (stereo not given),.,.,.,.,.,.
COc1ccc(/C=N/Nc2ncc(C(F)(F)F)cc2Cl)cc1OC,.,.,?,.,.,13µM
Cc1ccc(NC(=O)CSCC(=O)Nc2cccc(S(=O)(=O)N3CCCCCC3)c2)cc1,.,.,12.6µM,/,.,/
Cc1cccc(NC(=O)CSCC(=O)Nc2ccccc2N2CCCC2)c1,.,.,.,.,.,?
CCC1(c2ccccc2)NC(=O)N(CC(=O)Nc2cc(S(=O)(=O)N3CCCCC3)ccc2OC(C)C)C1=O (stereo not given),.,/,10µM,.,.,?
O=c1[nH]c2cc3c(cc2cc1C(c1nnnn1C1CCCCC1)N1CCSCC1)OCCO3 (stereo not given),.,.,.,?,-107,?
CC(C)OC(=O)[C@@H](CC(=O)O)NCc1ccccc1,/,/,/,/,/,.
Cc1ccc(O)c(NC(=O)c2onc(C)c2Cl)c1,.,.,.,/,.,.
CC(C)N(CC(=O)Nc1ccc(Cl)cc1C(F)(F)F)C(=O)CCl,15.8µM,.,3.98µM,?,-98.8,10µM
Nc1ccc(N2CCN(c3ccc(Cl)c(Cl)c3)CC2)cc1,.,.,?,.,-85,.
COc1ccc2c(c1)/C(=C/c1cc(OC)c(OC)c(OC)c1)C(=O)N2,?,/,?,?,.,?
Cc1cccc(CNC(=O)c2c3n(c(C)cc2=O)-c2ccccc2SC(c2ccsc2)C3)n1 (stereo not given),.,/,/,/,/,/
Cn1cnnc1-c1cccc(NC(=O)c2cc(F)c(F)cc2Cl)c1,.,.,.,.,.,.
c1ccc(-c2cc3nc(NCC4CC4)nc(NCC4CCCCC4)c3s2)cc1,?,/,/,/,-92,/
COc1ccc(CNC(=O)c2ccc(-c3nc(CSc4ccccc4)c(C)o3)cc2)cc1OC,.,/,/,.,.,/
COc1ccc(OC)c(NC(=O)CCc2nc(-c3ccc(C)cc3)no2)c1,.,/,/,.,.,.
COc1cccc(NC(=O)CNC(=O)[C@@H]2Cc3ccccc3CN2C(=O)OC(C)(C)C)c1,.,.,.,?,.,.
COc1cccc(CNc2ccc(C)c(Cl)c2)c1,.,.,.,/,.,/
Cc1c(NC(=O)CN2C(=O)NC3(CCCC3)C2=O)c(=O)n(-c2ccccc2)n1C,.,.,.,.,-101,.
Fc1ccc(-n2cc(-c3ccccc3)c3c(=S)nc[nH]c32)cc1,.,.,?,5µM,?,?
Cc1ccc(C(=O)NC2CCCc3c2cnn3-c2ccc(F)cc2F)cn1 (stereo not given),/,.,/,/,-86,/
CC(=O)N1CCCc2cc(S(=O)(=O)N3CCCC(C(=O)N4CCN(c5cc(C)ccc5C)CC4)C3)ccc21 (stereo not given),28µM,.,10µM,5.6µM,-78!,?
CCOC(=O)c1cc(CC)sc1NC(=O)CC1Sc2ccc(C(F)(F)F)cc2NC1=O (stereo not given),.,?,.,.,.,?

# High-throughput results as filed in PubChem.
